Reference: PubChem BioAssay AID1159580 (chemical genetic matrix, 2015)
The campaign covered roughly 5,500 compounds. About 2,000 (36%) were called active. Roughly 18% stayed inconclusive and do not appear here. No stated cut-off is given here; in the data, active means normalized growth mostly below about 0.91 (no sharp cut-off); inconclusive means no clear call, values can overlap the other calls; inactive means mostly above about 0.92. Some of the results follow.

Assay: chemical genetic growth profiling, strain panel (AID 1159580);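 further: tested at 20 µM; growth read once vehicle control cultures reached saturation at 30 °C; 1 = growth at the plate median or of vehicle wells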
Settings: growth OD

Measured: normalized growth

CCCCC(CC)CN=C(N)NC(N)=NCCCCCCN=C(N)NC(N)=NCC(CC)CCCC (centres undefined)
active: S. cerevisiae deletion strains, locus YKL009W, strain mrt4, stronger effect = lower value 0.0745 | S. cerevisiae deletion strains, locus YKL068W, stronger effect = lower value 0.0576 | S. cerevisiae deletion strains, locus YKL085W, strain MDH1 (second series), stronger effect = lower value 0.0564 | S. cerevisiae deletion strains, locus YKL085W, strain MDH1, stronger effect = lower value 0.0564 | S. cerevisiae deletion strains, locus YKL160W, strain elf1, stronger effect = lower value 0.0635 | S. cerevisiae deletion strains, locus YKL190W, strain CNB1, stronger effect = lower value 0.05 | S. cerevisiae deletion strains, locus YKR001C, strain vps1, stronger effect = lower value 0.0639 | S. cerevisiae deletion strains, locus YKR026C, strain gcn3, stronger effect = lower value 0.0659 | S. cerevisiae deletion strains, locus YKR091W, strain srl3, stronger effect = lower value 0.0594 | S. cerevisiae deletion strains, locus YLL001W, strain dnm1, stronger effect = lower value 0.0606 | S. cerevisiae deletion strains, locus YLL026W, stronger effect = lower value 0.0577 | S. cerevisiae deletion strains, locus YLL041C, strain sdh2, stronger effect = lower value 0.0581 | S. cerevisiae deletion strains, locus YLR027C, strain aat2, stronger effect = lower value 0.0557 | S. cerevisiae deletion strains, locus YLR039C, strain RIC1, stronger effect = lower value 0.0876 | S. cerevisiae deletion strains, locus YLR058C, strain SHM2, stronger effect = lower value 0.0571 | S. cerevisiae deletion strains, locus YLR102C, strain apc9, stronger effect = lower value 0.0596 | S. cerevisiae deletion strains, locus YLR113W, strain HOG1, stronger effect = lower value 0.113 | S. cerevisiae deletion strains, locus YLR221C, strain rsa3, stronger effect = lower value 0.0636 | S. cerevisiae deletion strains, locus YLR258W, strain gsy2, stronger effect = lower value 0.0577 | S. cerevisiae deletion strains, locus YLR262C, strain YPT6 (second series), stronger effect = lower value 0.0725 | S. cerevisiae deletion strains, locus YLR262C, strain YPT6, stronger effect = lower value 0.104 | S. cerevisiae deletion strains, locus YLR268W, strain sec22, stronger effect = lower value 0.0602 | S. cerevisiae deletion strains, locus YLR320W, strain mms22, stronger effect = lower value 0.0987 | S. cerevisiae deletion strains, locus YLR330W, strain CHS5, stronger effect = lower value 0.0561 | S. cerevisiae deletion strains, locus YLR342W, strain FKS1 (second series), stronger effect = lower value 0.0721 | S. cerevisiae deletion strains, locus YLR342W, strain FKS1, stronger effect = lower value 0.0635 | S. cerevisiae deletion strains, locus YLR357W, strain rsc2, stronger effect = lower value 0.127 | S. cerevisiae deletion strains, locus YLR370C, strain arc18, stronger effect = lower value 0.0632 | S. cerevisiae deletion strains, locus YLR371W, strain rom2, stronger effect = lower value 0.0612 | S. cerevisiae deletion strains, locus YLR384C, strain iki3, stronger effect = lower value 0.0589 | S. cerevisiae deletion strains, locus YLR418C, strain cdc73, stronger effect = lower value 0.0906 | S. cerevisiae deletion strains, locus YML016C, strain PPZ1, stronger effect = lower value 0.0539 | S. cerevisiae deletion strains, locus YML032C, strain rad52, stronger effect = lower value 0.0626 | S. cerevisiae deletion strains, locus YML120C, strain ndi1, stronger effect = lower value 0.0582 | S. cerevisiae deletion strains, locus YML124C, strain tub3, stronger effect = lower value 0.058 | S. cerevisiae deletion strains, locus YMR058W, strain fet3, stronger effect = lower value 0.0606 | S. cerevisiae deletion strains, locus YMR078C, strain ctf18, stronger effect = lower value 0.0695 | S. cerevisiae deletion strains, locus YMR125W, strain sto1, stronger effect = lower value 0.0772 | S. cerevisiae deletion strains, locus YMR129W, stronger effect = lower value 0.0584 | S. cerevisiae deletion strains, locus YMR205C, strain PFK2, stronger effect = lower value 0.0839 | S. cerevisiae deletion strains, locus YMR223W, strain ubp8, stronger effect = lower value 0.0589 | S. cerevisiae deletion strains, locus YMR231W, strain pep5, stronger effect = lower value 0.0657 | S. cerevisiae deletion strains, locus YMR263W, strain SAP30, stronger effect = lower value 0.0593 | S. cerevisiae deletion strains, locus YMR307W, strain GAS1, stronger effect = lower value 0.118 | S. cerevisiae deletion strains, locus YNL067W, strain RPL9B, stronger effect = lower value 0.051 | S. cerevisiae deletion strains, locus YNL071W, strain lat1, stronger effect = lower value 0.0619 | S. cerevisiae deletion strains, locus YNL128W, strain TEP1, stronger effect = lower value 0.0666 | S. cerevisiae deletion strains, locus YNL183C, strain NPR1, stronger effect = lower value -0.00134 | S. cerevisiae deletion strains, locus YNL209W, strain ssb2, stronger effect = lower value 0.0592 | S. cerevisiae deletion strains, locus YNL233W, strain BNI4, stronger effect = lower value 0.06 | S. cerevisiae deletion strains, locus YNL248C, strain rpa49, stronger effect = lower value 0.0743 | S. cerevisiae deletion strains, locus YNL250W, strain rad50, stronger effect = lower value 0.0631 | S. cerevisiae deletion strains, locus YNL271C, strain bni1, stronger effect = lower value 0.0667 | S. cerevisiae deletion strains, locus YNL298W, strain CLA4, stronger effect = lower value 0.0608 | S. cerevisiae deletion strains, locus YNL307C, strain MCK1, stronger effect = lower value 0.0671 | S. cerevisiae deletion strains, locus YNL322C, strain KRE1 (second series), stronger effect = lower value 0.0646 | S. cerevisiae deletion strains, locus YNL322C, strain KRE1, stronger effect = lower value 0.05 | S. cerevisiae deletion strains, locus YNR049C, strain mso1, stronger effect = lower value 0.058 | S. cerevisiae deletion strains, locus YNR052C, strain pop2, stronger effect = lower value 0.0629 | S. cerevisiae deletion strains, locus YOL006C, strain TOP1, stronger effect = lower value 0.124 | S. cerevisiae deletion strains, locus YOL012C, strain htz1 0.144 | S. cerevisiae deletion strains, locus YOL147C, strain pex11, stronger effect = lower value 0.058 | S. cerevisiae deletion strains, locus YOR001W, strain rrp6, stronger effect = lower value 0.0671 | S. cerevisiae deletion strains, locus YOR061W, strain CKA2, stronger effect = lower value 0.0521 | S. cerevisiae deletion strains, locus YOR069W, strain VPS5, stronger effect = lower value 0.0535 | S. cerevisiae deletion strains, locus YOR070C, strain gyp1, stronger effect = lower value 0.0584 | S. cerevisiae deletion strains, locus YOR080W, strain dia2, stronger effect = lower value 0.0635 | S. cerevisiae deletion strains, locus YOR083W, strain WHI5, stronger effect = lower value 0.0619 | S. cerevisiae deletion strains, locus YOR106W, strain vam3, stronger effect = lower value 0.0658 | S. cerevisiae deletion strains, locus YOR136W, strain idh2, stronger effect = lower value 0.0692 | S. cerevisiae deletion strains, locus YOR144C, strain elg1, stronger effect = lower value 0.0567 | S. cerevisiae deletion strains, locus YOR184W, strain ser1, stronger effect = lower value 0.0701 | S. cerevisiae deletion strains, locus YOR231W, strain MKK1, stronger effect = lower value 0.0983 | S. cerevisiae deletion strains, locus YOR265W, strain rbl2, stronger effect = lower value 0.0559 | S. cerevisiae deletion strains, locus YOR270C, strain vph1, stronger effect = lower value 0.0983 | S. cerevisiae deletion strains, locus YOR290C, strain snf2, stronger effect = lower value 0.0664 | S. cerevisiae deletion strains, locus YOR316C, strain cot1, stronger effect = lower value 0.0588 | S. cerevisiae deletion strains, locus YPL051W, strain arl3, stronger effect = lower value 0.0606 | S. cerevisiae deletion strains, locus YPL055C, strain LGE1, stronger effect = lower value 0.0672 | S. cerevisiae deletion strains, locus YPL078C, strain atp4, stronger effect = lower value 0.0617 | S. cerevisiae deletion strains, locus YPL106C, strain sse1, stronger effect = lower value 0.0996 | S. cerevisiae deletion strains, locus YPL240C, strain hsp82, stronger effect = lower value 0.0572 | S. cerevisiae deletion strains, locus YPL256C, strain CLN2, stronger effect = lower value 0.111 | S. cerevisiae deletion strains, locus YPR119W, strain clb2, stronger effect = lower value 0.0609 | S. cerevisiae deletion strains, locus YPR141C, strain kar3, stronger effect = lower value 0.0639 | S. cerevisiae deletion strains, locus YPR163C, strain tif3, stronger effect = lower value 0.0715 | S. cerevisiae deletion strains, locus YPR167C, strain met16, stronger effect = lower value 0.0622 | S. cerevisiae deletion strains, strain wtn01, stronger effect = lower value 0.0578 | S. cerevisiae strains, strain wild type, stronger effect = lower value 0.0505
